Measured values reported in the supplement of paper PMC13380429.
Unmarked numbers belong to inactive results.

Tested on: Vero E6 infected with SARS-CoV-2
Assay: inhibition of SARS-CoV-2 cytopathic effect; higher = more antiviral protection, active = above 15
Conditions: 48 h

Row | Compound | inhibition of SARS-CoV-2 cytopathic effect (1 nM) [%] | inhibition of SARS-CoV-2 cytopathic effect (8.33 nM) [%] | inhibition of SARS-CoV-2 cytopathic effect (100 nM) [%] | inhibition of SARS-CoV-2 cytopathic effect (833.33 nM) | inhibition of SARS-CoV-2 cytopathic effect (10000 nM)
1 | C=CC(=O)Nc1cccc(Nc2nc(Nc3ccc(NC4CN(CCF)C4)cc3OC)ncc2C(F)(F)F)c1 | 0.89 | 1.87 | 7.9 | -5.81% | -24.6%
2 | CC(=O)[C@@]12O[C@](C)(c3ccccc3)O[C@@H]1C[C@H]1[C@@H]3CCC4=CC(=O)CC[C@]4(C)[C@H]3CC[C@@]12C [algestone-acetophenide] | 0.43 | 0.88 | 1.95 | 2.43% | 2.91%
3 | CC(C)[N+](C)(CCC(C(N)=O)(c1ccccc1)c1ccccc1)C(C)C [isopropamide-iodide] | 1.15 | 1.26 | 2.29 | 1.52% | 1.2%
4 | O=C(NC(=O)c1c(F)cccc1Cl)NC1c2ccccc2-c2ccccc21 | -0.23 | -0.67 | 1.6 | 2.13% | 0.4%
5 | CN1c2ccccc2C(NCCCCCCC(=O)O)c2ccc(Cl)cc2S1(=O)=O (stereo not given) [tianeptine] | 6.9 | -1.19 | 0.25 | 2.13% | -1.2%
6 | O=c1ncn2nc(Sc3ccc(F)cc3F)ccc2c1-c1c(Cl)cccc1Cl | 1.28 | -0.16 | -1.32 | 1.03% | 1.38%
7 | CC(C)C[C@@H](N)C1(c2ccc(Cl)cc2)CCC1 | -0.06 | -2.41 | -2.87 | -1.42% | -7.34%
8 | COc1ccc(-c2coc3cc(O)cc(O)c3c2=O)cc1 [4-methylgenistein] | -1.18 | -0.05 | 0.18 | -1.7% | 2.29%
9 | CCOC(=O)[C@@H](C)Oc1ccc(Oc2nc3ccc(Cl)cc3o2)cc1 [fenoxaprop-p-ethyl] | 0.1 | -0.32 | -2.57 | 2.13% | -0.66%
10 | O=P1(N(CCCl)CCCl)NCCCO1 (stereo not given) [cyclophosphamide] | -3.03 | 0.27 | -0.35 | -1.65% | 0.46%
11 | CCOC(=O)CNC(=O)[C@@H]1CCCN1C(=O)Cc1ccccc1 | 0.67 | -0.95 | 3.29 | 2.08% | 1.46%
12 | CCCc1c(OCCCOc2ccc(OCC(=O)O)cc2)ccc(C(C)=O)c1O | 3.84 | -0.07 | 1.16 | 1.63% | 1.76%
13 | Cc1cc2c(N3CCCC3)nc(N3CCCC3)nc2n1C | 1.39 | 5.02 | 4.75 | 3.21% | 3.47%
14 | c1ccc(CCCCN2CCC(c3ccccc3)CC2)cc1 | -1.33 | -0.15 | 2.71 | 1.08% | -0.99%
15 | C/C(=N\Nc1nnc2c(n1)[nH]c1c(C)cccc12)c1ccccn1 | 0.125 | -0.485 | 1.94 | 1.06% | -7.81%
16 | CCn1c(-c2nonc2N)nc2c(C#CC(C)(C)O)ncc(OC[C@H]3CCCNC3)c21 | 2.55 | 4.66 | 3.53 | 5.33% | 4.74%
17 | CCCCCCCC/C=C\CCCCCCCC(=O)NCc1ccc(O)c(OC)c1 [olvanil] | 1.88 | -0.08 | 4.43 | 1.07% | 2.19%
18 | Cn1c2cc([S+](C)[O-])sc2c2cnn(Cc3cccc(N)c3)c(=O)c21 (stereo not given) | -0.28 | -0.88 | 5.04 | 3.73% | 4.31%
19 | CCOC(=O)c1ccccc1OC(=O)CCCCCCCC(=O)Oc1ccccc1C(=O)OCC | 6.82 | 0.93 | -6.73 | -0.1% | -6.2%
20 | CCC(COC(=O)c1cc(OC)c(OC)c(OC)c1)(c1ccccc1)N(C)C (stereo not given) [trimebutine] | -4.71 | -2.14 | -2.65 | -0.31% | 2.51%

Row | Compound | inhibition of SARS-CoV-2 cytopathic effect (1 nM) [%] | inhibition of SARS-CoV-2 cytopathic effect (8.33 nM) [%] | inhibition of SARS-CoV-2 cytopathic effect (100 nM) [%] | inhibition of SARS-CoV-2 cytopathic effect (833.33 nM) | inhibition of SARS-CoV-2 cytopathic effect (10000 nM)
21 | O=C(C[C@H]1CC(c2ccc(F)cc2F)=NO1)N1CCOCC1 (racemic) | -1.54 | 0.9 | 2.24 | 0.99% | 1.2%
22 | CC(C)(C#N)c1ccc(N2C(=O)OCc3cnc4ccc(-c5cnc6ccccc6c5)cc4c32)cc1 | 4.95 | 2.48 | 2.65 | 2.93% | 4.4%
23 | C(#CCN1CCCC1)CN1CCCC1 [tremorine] | 8.56 | 4.46 | -2.04 | -3.53% | -1.73%
24 | CC(C)C[C@@H](C=O)NC(=O)[C@H](CC(C)C)NC(=O)[C@H](CC(C)C)NC(=O)OCc1ccccc1 | -0.72 | 0.74 | 9.43 | 54% (active) | 55.5% (active)
25 | COc1ccc2c(c1)C=C1Cn3c-2c(C2CCCCC2)c2ccc(cc23)C(=O)NS(=O)(=O)N(C)CCOCCN(C)C1=O | 3.67 | 0.37 | 0.59 | 2.72% | 8.22%
26 | O[C@H]1CC[C@H](Nc2ncc3nc(Nc4c(F)cc(F)cc4F)n([C@H]4CCOC4)c3n2)CC1 | 1.66 | 2.79 | 0.98 | -0.04% | -3.68%
27 | N[C@@H](CCNCc1ccc(Cl)cc1)C(=O)N1CCCCC1 | 0.82 | -0.55 | -2.08 | -1.49% | -1.28%
28 | Cc1cnc(C(=O)O)c[n+]1[O-] [acipimox] | -1.88 | -0.46 | -1.4 | -2.17% | -1.06%
29 | COCC[n+]1c2c(n(Cc3cnccn3)c1C)C(=O)c1ccccc1C2=O | 0.33 | 4.83 | 2.74 | -2.2% | -9.2%
30 | Cc1cc(/C=C/c2ccc3cc(N(C)C)ccc3[n+]2C)c(C)n1-c1ccccc1 [pyrvinium-pamoate] | -1.06 | -0.84 | -3.02 | -2.46% | -13.7%
31 | CC[C@@]1(O)C(=O)OCc2c1cc1n(c2=O)Cc2c-1nc1cc(F)c(C)c3c1c2[C@@H](N)CC3 [exatecan-mesylate] | -2.4 | -0.39 | -7.04 | -15.8% | -20.5%
32 | C=CCCCCCCCCC(=O)[O][Zn][O]C(=O)CCCCCCCCC=C [zinc-undecylenate] | 0.73 | 0.52 | -0.83 | 0.72% | 2.73%
33 | O=C(O)CSc1nnc(Br)n1-c1ccc(C2CC2)c2ccccc12 [lesinurad] | -0.42 | -0.65 | 2.45 | 0.63% | -2.06%
34 | Cc1ccc2c(c1CCC(=O)O)CC[C@@H](NS(=O)(=O)c1ccc(Cl)cc1)C2 [terutroban] | -4.39 | -2.46 | -5.1 | -1.42% | 0.09%
35 | CO[C@@H](C(=O)N1Cc2[nH]nc(NC(=O)c3ccc(N4CCN(C)CC4)cc3)c2C1)c1ccccc1 [danusertib] | 2.82 | 2.41 | -1.12 | -0.08% | -3.74%
36 | CN[C@@H](C)[C@H]1[C@H](O)C[C@@]2(C)[C@@H]3CC[C@H]4C(C)(C)[C@@H](NC)CC[C@@]45C[C@@]35CC[C@]12C [cyclovirobuxin-D] | -0.38 | 2.73 | 3.9 | 2.48% | -7.38%
37 | C=C1/C(=C\C=C2/CCC[C@]3(C)[C@@H]([C@H](C)/C=C/[C@H](C)C(C)C)CC[C@@H]23)C[C@@H](O)C[C@@H]1O [doxercalciferol] | 0.83 | 0.03 | 0.98 | 2.04% | 2.69%
38 | Cc1ncc(CN2CC=C(c3ccccc3)CC2)c(N)n1 | 0.67 | 0.52 | -0.09 | 0.15% | 0.43%
39 | O=C(c1ccc2nccnc2c1)N1CCCCC1 [ampalex] | -0.24 | 0.88 | 0.65 | 0.17% | 0.77%
40 | COc1c2ccoc2cc2oc(=O)ccc12 [bergapten] | -0.67 | -0.91 | -2.71 | 3.76% | 14.6%
